Lmaj promast – Leishmania major promastigote growth inhibition | 9% of 200,000 active | inhibition, % at 10 µM | Leishmania major promastigotes, resazurin fluorescence viability | AID 1063; in the data active = inhibition above about 50%;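 note: promastigotes grown with compound for 44 hours at 28 °C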
Calpain2 inh – inhibitors of pig calpain II; 0.37% of 220,000 active; purified calpain II, fluorogenic peptide substrate, 30 min; inhibition, % at 16 µM;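 active = inhibition above about 50%, limit read from the data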
KCC2 mod – KCC2 (human) Cl- transport modulation. 2.2% of 190,000 active. B-score of Tl+ flux slope (higher = more flux/activation; lower = inhibition) at 10 µM. KCC2 cells, thallium flux FluoZin-2 fluorescence. AID 1456. Q9H2X9;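 active = thallium flux slope and its plate-corrected score both differing from the plate sample mean at a set confidence after two filtering rounds, in either direction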;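 note: slope of fluorescence scaled to starting intensity during 10 to 20 s after thallium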
Target sequence (Q9H2X9 whole entry, looked up): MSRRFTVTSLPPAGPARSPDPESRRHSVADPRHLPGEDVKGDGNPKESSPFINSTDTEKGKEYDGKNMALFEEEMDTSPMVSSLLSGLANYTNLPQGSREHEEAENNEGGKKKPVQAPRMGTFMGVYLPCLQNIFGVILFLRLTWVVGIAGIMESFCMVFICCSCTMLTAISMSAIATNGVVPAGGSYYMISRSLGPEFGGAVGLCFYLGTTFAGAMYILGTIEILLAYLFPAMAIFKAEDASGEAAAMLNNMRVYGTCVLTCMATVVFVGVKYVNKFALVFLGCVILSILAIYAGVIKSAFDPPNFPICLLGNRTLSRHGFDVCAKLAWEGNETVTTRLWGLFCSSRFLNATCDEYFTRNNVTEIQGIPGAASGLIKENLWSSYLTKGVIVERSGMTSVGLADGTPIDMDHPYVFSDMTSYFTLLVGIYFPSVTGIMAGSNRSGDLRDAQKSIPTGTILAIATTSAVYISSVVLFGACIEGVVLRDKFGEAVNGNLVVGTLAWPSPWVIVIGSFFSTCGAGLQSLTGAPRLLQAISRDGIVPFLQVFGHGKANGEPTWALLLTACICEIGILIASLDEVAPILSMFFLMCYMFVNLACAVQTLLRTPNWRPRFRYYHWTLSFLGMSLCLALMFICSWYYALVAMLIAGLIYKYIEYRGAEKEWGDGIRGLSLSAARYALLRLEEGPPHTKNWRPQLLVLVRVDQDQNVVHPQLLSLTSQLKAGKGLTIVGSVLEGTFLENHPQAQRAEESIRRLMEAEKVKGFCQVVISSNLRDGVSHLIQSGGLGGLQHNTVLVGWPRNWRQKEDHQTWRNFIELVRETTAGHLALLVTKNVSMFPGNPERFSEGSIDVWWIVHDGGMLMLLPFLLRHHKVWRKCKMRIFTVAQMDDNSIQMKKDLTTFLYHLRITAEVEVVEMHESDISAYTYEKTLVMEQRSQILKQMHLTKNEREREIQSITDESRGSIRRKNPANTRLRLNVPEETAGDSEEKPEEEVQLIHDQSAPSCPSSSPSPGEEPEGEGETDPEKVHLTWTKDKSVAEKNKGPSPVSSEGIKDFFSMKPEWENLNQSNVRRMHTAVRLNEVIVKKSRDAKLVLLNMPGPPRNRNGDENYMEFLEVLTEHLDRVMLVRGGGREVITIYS
WT yeast gro inh – growth inhibition of WT yeast, mitochondrial fusion screen; AID 1362; 2.1% of 190,000 active; inhibition, % at 10 µM; mitochondrial fusion phenotypic screen, WT strain; in the data active = inhibition above about 58%; tested in S. cerevisiae
ROMK mod – modulators of human ROMK potassium channel; Tet-inducible ROMK, thallium flux fluorescence; actives lie on both sides; B-score at 10 µM; 2% of 130,000 active;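 active = signal ratio slope over the read window, or its plate-corrected B-score, at least 3 SD from the plate mean, either direction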;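 note: B-score of the F/F0 ratio slope over 7 to 12 s after thallium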
KCC2 secondary – confirmation of human KCC2 transport modulators; normalised thallium flux (F/F0 slope) at 10 µM; AID 1713; 15% of 3,700 active; HEK293-KCC2, thallium flux, FluoZin2 fluorescence; hits give high values; shares compounds with KCC2 mod;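 active = thallium flux slope above the same plate's solvent-only control mean plus 3 SD; inconclusive = the two replicate wells disagree; inactive = no significant difference from solvent-only control wells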
KCC2 bumet counter – bumetanide-insensitive thallium flux in KCC2 cells with ouabain, counter-screen | shares compounds with KCC2 mod | HEK293-KCC2 + bumetanide/ouabain, thallium flux FluoZin2; hits give high values | normalized thallium flux at 10 µM | 49% of 3,700 active | AID 1714;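 active = thallium entry rate above the same plate's blocked-transporter control wells by more than 3 SD; inconclusive = the two repeat wells disagree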;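 note: raw slope of fluorescence over initial fluorescence between 10 and 20 s after thallium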
KCC2 secondary2 – confirmation of human KCC2 transport modulators | shares compounds with KCC2 mod | HEK293-KCC2, thallium flux FluoZin2 fluorescence; actives lie on both sides; F/F0 rise rate, 10–20 s post-thallium | normalized thallium flux at 10 µM | 23% of 3,700 active;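 active = thallium flux slope more than 3 SD above or below the plate's solvent-only control mean, mostly below; inconclusive = the two repeat wells disagreed; inactive = no significant shift from solvent-only controls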;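 note: raw slope with 0.1% DMSO as baseline and bumetanide as block control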
HEK293 Tl flux – parental HEK flux effect, counter-screen; 46% of 3,700 active; HEK293 parental cells, thallium flux FluoZin2, ouabain; baseline-ratio fluorescence slope, 10–20 s after thallium; AID 1716; thallium flux rate (normalised fluorescence) at 10 µM; shares compounds with KCC2 mod;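 active = thallium flux rate significantly above the same plate's solvent-only control wells, beyond their mean plus 3 SD; inconclusive = the two replicate wells gave conflicting results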
KCC2 ouabain – confirmation of human KCC2 modulators with ouabain. 48% of 3,700 active. raw Tl+ flux slope (below DMSO = inhibition, above = activation) at 10 µM. shares compounds with KCC2 mod. HEK293-KCC2, thallium flux FluoZin2 fluorescence; bidirectional: low = inhibitor, high = activator;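 active = thallium flux slope beyond 3 SD from same-plate DMSO control mean in most replicates, usually higher, sometimes lower; inconclusive = repeat tests gave conflicting results; inactive = no significant difference from controls in most replicates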;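 note: slope of initial-normalized fluorescence between seconds 10 and 20 after thallium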
HEK293 Tl flux2 – parental HEK flux effect, counter-screen 2; shares compounds with KCC2 mod; HEK293 parental, thallium flux FluoZin-2 fluorescence slope; thallium flux slope at 10 µM; 33% of 3,700 active; AID 1718;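 active = thallium flux slope above the same plate's solvent-control mean plus 3 SD in both duplicate wells; inconclusive = duplicate wells that disagreed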;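 note: run without ouabain in cells lacking the KCC2 cotransporter; slope of fluorescence scaled to its starting value between 10 and 20 s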
Active calls of the source: *; ? = inconclusive; . = no result shown. Only some compounds are listed: those with a hit (about 12% of all), similar ones and a draw of the others.

SMILES	Lmaj promast	Calpain2 inh	KCC2 mod	WT yeast gro inh	ROMK mod	KCC2 secondary	KCC2 bumet counter	KCC2 secondary2	HEK293 Tl flux	KCC2 ouabain	HEK293 Tl flux2
Cc1cc(C(=O)NNC(=O)c2cccc(Cl)c2)no1	.	12.6	7.36*	.	.	0.00677	0.0143*	0.032	0.0139*	?	0.0176*
Cc1cc(NC(=O)c2cccc(S(=O)(=O)N3CC(c4ccccc4)CC3=O)c2)no1 (centres undefined)	4.8	-5.3	-5.4*	14.3	.	?	0.00389	0.0218*	0.00598*	0.0128*	?
O=C(O)/C(=C\c1cccc(F)c1)c1ccc(S(=O)(=O)N2CCCCC2)s1	-3.2	-8.7	-5.6*	-3.0	.	0.00826	0.00637	0.0321	0.00724	0.0138*	0.0108
CCN(CC)CCCNC(=O)Cn1nc([N+](=O)[O-])c(Cl)c1C	-5.8	-15.4	0.899	-5.9	0.599	.	.	.	.	.	.
Cc1c(/C=C/C(=O)c2ccc(Cl)s2)cnn1C	20.0	-63.9	-0.364	13.7	.	.	.	.	.	.	.
C/C(=N\NC(=O)c1ccc(Br)cc1)c1ccccc1	-1.0	6.7	5.99*	.	.	0.00889	0.0134*	0.0318	0.0149*	?	0.0118
O=c1c2ccccc2[nH]c(=S)n1CCN1CCc2ccccc2C1	.	-4.4	57.6*	.	.	0.0181*	0.13*	0.0305	0.0364*	0.069*	0.0147*
COc1ccc(/C=C2\SC(=N)N(c3nccs3)C2=O)cc1OC	96.5*	4.7	4.55*	32.7	.	0.00656	0.0318*	0.0325	0.0222*	0.0288*	0.0188*
S=c1[nH]nc(-c2ccccn2)n1/N=C/c1ccc(Cl)c(Cl)c1	.	-2.5	40.9*	.	.	0.00562	0.109*	0.0544*	0.0408*	0.0665*	0.0306*
COc1ccc(C)cc1N=Nc1ccc(O)c2ncccc12	100.3*	-64.3	21.3*	20.4	-0.0182	0.0069	0.0349*	0.0389*	0.0212*	0.0352*	0.0226*
O=[N+]([O-])c1ccc(C[n+]2cc(-c3ccccc3)n3c2CCCCC3)cc1	0.0	-22.0	0.756	11.8	-0.505	.	.	.	.	.	.
O=C(Cn1ccc([N+](=O)[O-])n1)NCc1nc2ccccc2[nH]1	5.7	13.6	0.938	-14.3	1.03	.	.	.	.	.	.
COc1ccc(C/C(N)=N/OC(C)=O)cc1OC	41.6	12.5	0.381	3.3	1.23	.	.	.	.	.	.
Nc1c(C(=O)N/N=C/c2ccc([N+](=O)[O-])cc2)sc2nnc(-c3ccccc3)c(-c3ccccc3)c12	.	-5.0	-0.316	.	0.483	.	.	.	.	.	.
CC(CCc1ccccc1)NC(=O)C(Cc1ccccc1)NS(=O)(=O)c1cccs1 (centres undefined)	88.7*	-0.1	-3.57*	24.4	-0.0769	0.00611	0.00384	?	?	0.0146*	0.00937
Cn1c(Cc2c[nH]c3ccccc23)n[nH]c1=S	1.8	-5.2	.	-11.5	0.163	0.00633	0.00611	0.0278	?	?	0.00923
CCOC(=O)c1ccc(N2C(=O)C(CC(=O)NC)N(CCc3ccc(OC)c(OC)c3)C2=S)cc1 (centres undefined)	27.9	-12.7	0.372	14.7	-0.292	.	.	.	.	.	.
O=C(Cn1nnc2c(cnn2-c2ccccc2)c1=O)N1CCN(c2ccccc2F)CC1	-1.3	18.7	-5.48*	.	.	0.00576	?	0.0205*	0.00681	0.0143*	0.00916
Brc1ccccc1-c1nnc(COc2cccc3cccnc23)o1	2.0	-54.7	-2.95*	-8.3	0.919	0.0069	0.00622	0.0311	0.00634	0.0379*	0.00957
CC1CCCN(S(=O)(=O)c2ccc(NC(=O)CCN3C(=O)c4ccccc4C3=O)cc2)C1 (centres undefined)	-3.7	20.6	0.023	-3.0	.	0.00973	?	0.0331	0.00777	0.0205	0.0109
Cc1ccc(-n2c(C)cc(-c3csc(N)n3)c2C)cc1	66.7*	-7.5	-3.19*	18.4	.	0.0086	0.00625	0.0355	?	0.0194	0.0116
CCOC(=O)N=Nc1c(O)n(Cc2ccccc2)c2ccccc12	0.3	22.8	6.88*	9.2	-0.678	0.00571	0.0125*	0.0342	0.0121*	0.0229	0.0139*
Cc1ccccc1OCC(=O)NNC(=O)CCN1C(=O)c2ccccc2C1=O	-5.4	35.2	-3.93*	12.7	-0.0183	0.00683	0.00559	0.0234*	0.00775	?	0.0111
O=C(c1ccc([N+](=O)[O-])o1)N1CCOCC1	47.4	-10.8	0.154	-5.3	0.515	.	.	.	.	.	.
O=C(NC(=S)Nc1ccccc1N1CCCC1)c1cccs1	.	10.8	78.6*	.	.	0.0292*	0.144*	?	?	0.0871*	0.0369*
SMILES	Lmaj promast	Calpain2 inh	KCC2 mod	WT yeast gro inh	ROMK mod	KCC2 secondary	KCC2 bumet counter	KCC2 secondary2	HEK293 Tl flux	KCC2 ouabain	HEK293 Tl flux2
CCOC(=O)c1ccccc1NC1OC(=O)c2ccccc21 (centres undefined)	-2.4	-104.9	-3.95*	36.3	0.0171	?	0.00795	0.0305	?	0.0206	?
COc1ccc(NC(=S)NNS(=O)(=O)c2ccc3ccccc3c2)c(OC)c1	-7.3	-14.6	-0.207	-8.1	0.442	.	.	.	.	.	.
COc1cccc([C@@H]2Oc3ccc(OC)cc3C(=O)[C@H]2OC(=O)NCc2ccc3c(c2)OCO3)c1	4.6	-14.6	42*	13.8	2.19	0.00611	0.0584*	0.0639*	0.0682*	0.0547*	0.051*
CCOC(=O)c1c(C=O)c2sc(C)cc2n1C	-7.9	-250.4	-1.31	6.3	-0.699	.	.	.	.	.	.
COC(=O)CC1C(=O)NCCN1C(=S)NC(=O)c1sc2ccccc2c1Cl (centres undefined)	-4.8	-2.9	0.717	4.4	-1.12	.	.	.	.	.	.
Cc1cccc(NCc2n[nH]c(=S)n2-c2ccccc2)c1	-5.5	-53.8	-0.11	-11.8	0.123	.	.	.	.	.	.
CCOC1(C(F)(F)F)NC(=O)N(Cc2ccc(OC)cc2)C1=O (centres undefined)	-0.5	9.3	0.0077	10.7	-0.0787	.	.	.	.	.	.
O=[N+]([O-])c1ccc(O)c(/C=N/n2cnc3ccccc32)c1	-9.7	8.1	-4.52*	-9.2	.	0.00546	0.00492	0.0215*	0.00606*	0.0132*	?
CCOc1ccccc1C(=O)NC1CC2CCCC(C1)N2Cc1nnnn1Cc1ccco1 (centres undefined)	36.1	11.4	-4.02*	-0.3	-0.306	0.00621	0.00537	0.0311	0.00593	?	0.0095
COc1ccc(-c2nnc(SC(C)C(=O)Nc3nccs3)n2Cc2ccccc2)cc1OC (centres undefined)	9.7	21.8	.	-1.6	.	.	.	.	.	.	.
CC(C)NCC(O)c1cc(O)cc(O)c1 (centres undefined)	.	-14.8	-2.77*	.	.	0.00694	0.00594*	0.0287	?	0.0177	0.0117
Cc1cc2cc(CNC(=O)c3ccc(C)c([N+](=O)[O-])c3)ccc2[nH]1	-0.2	28.9	-4.23*	13.3	0.42	0.00866	0.00634	0.0294	0.00763	?	0.0102

High-throughput results from PubChem BioAssay.
